Only some compounds are listed: those with a hit (about 19% of all), similar ones and a draw of the others.
TDP1 block – TDP1 (human) enzyme inhibition; 350,000 tested, 0.28% active; recombinant TDP1, AlphaScreen DNA substrate cleavage; Potency, µM (series often up to 130 µM), for the others: top-dose activity change, negative = inhibition, most hits filed as inhibitors; Q9NUW8; further: potency means the concentration at half of the fitted maximal effect; on the % scale 0 is the no-effect control and ±100 the full control effect; nearly all actives have a fitted effect of over 40% in size
Target sequence (Q9NUW8 whole entry, looked up): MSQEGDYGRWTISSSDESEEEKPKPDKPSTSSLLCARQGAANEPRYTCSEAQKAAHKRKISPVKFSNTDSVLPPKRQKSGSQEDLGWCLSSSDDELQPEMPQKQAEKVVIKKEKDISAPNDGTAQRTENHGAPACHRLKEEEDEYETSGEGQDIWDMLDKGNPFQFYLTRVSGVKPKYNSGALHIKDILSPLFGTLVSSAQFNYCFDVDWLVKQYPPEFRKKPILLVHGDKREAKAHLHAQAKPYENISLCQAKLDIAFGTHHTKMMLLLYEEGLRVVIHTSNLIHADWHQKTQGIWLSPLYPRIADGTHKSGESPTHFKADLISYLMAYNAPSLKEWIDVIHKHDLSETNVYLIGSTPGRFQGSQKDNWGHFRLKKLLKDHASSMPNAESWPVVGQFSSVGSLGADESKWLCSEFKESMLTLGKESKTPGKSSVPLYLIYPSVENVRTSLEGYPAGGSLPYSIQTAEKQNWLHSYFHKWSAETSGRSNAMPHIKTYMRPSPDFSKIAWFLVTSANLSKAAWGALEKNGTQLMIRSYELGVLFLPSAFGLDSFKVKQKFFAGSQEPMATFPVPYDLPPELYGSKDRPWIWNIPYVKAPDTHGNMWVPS
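Recombinant E. coli-expressed Tdp1 (1 nM) preincubated with compound 15 min at RT, then 5'-biotin/3'-phosphotyrosine-FITC DNA substrate (15 nM) added for 5 min. AlphaScreen beads (10 ug/ml) added, 10 min RT; tyrosine-FITC cleavage read as signal loss.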
TGFb inhibitor – inhibitors of TGF-b signaling; 410,000 tested, 1.2% active; Potency, µM (doses to about 46.1 µM), inactives show at the highest dose activity, negative = inhibition, actives largely listed as inhibitors; HepG2 CAGA-GFP TGF-b/SMAD3 reporter, GFP fluorescence, 18 h; TGF-beta stimulated, 500 pg/mL final; AID 588855; further: potency means the concentration at half of the fitted maximal effect; on the % scale 0 is the no-effect control and ±100 the full control effect; nearly all actives have a fitted effect of over 65% in size
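GFP signal (ex488/em500-530) from TGF-beta-stimulated HEPG2 CAGA-GFP cells, 500 pg/mL final, 18 h at 37 degrees C in DMEM plus 1% FBS, normalized to unstimulated and DMSO-stimulated controls.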
IL1B secr inh – inhibitors of inflammasome signaling (IL-1 beta secretion). THP-1 LPS/ATP IL-1B secretion, AlphaLISA, 16 h; hits give low values. activity change, % at 57.5 µM. 360,000 tested, 4.7% active. AID 743279; in the data active means activity change below about -50%; inconclusive means mostly about -30% to -49%; further: on the % scale 0 is the no-effect control and ±100 the full control effect
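THP-1 cells pretreated 1 hr with compounds (up to 57.5 uM final), then stimulated with LPS (250 ng/mL final) plus ATP (1.25 mM final); secreted IL-1B measured by AlphaLISA after 16 hr, decreased signal indicating inhibition.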
TDP1 cell noCPT – qHTS for Inhibitors of human tyrosyl-DNA phosphodiesterase 1 (TDP1): qHTS in cells in absence of CPT; DT40 Tdp1-/- hTDP1 cells, no CPT, ATP luminescence, 48 h; 420,000 tested, 15% active; Potency, µM (doses to about 46.2 µM), without a hit: at the highest dose activity change, negative = growth inhibition, most hits filed as inhibitors; further: potency means the concentration at half of the fitted maximal effect; on the % scale 0 is the no-effect control and ±100 the full control effect; nearly all actives have a fitted effect of over 55% in size
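Growth of hTDP1-complemented DT40 Tdp1-knockout cells is measured by ATP luminescence after at least 48 hr compound exposure at 37 °C, with DMSO substituting for the 20 nM CPT used in the parallel screen.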
DT40 TDP1 CPT – DT40-hTDP1 cell growth loss with CPT; chicken DT40 Tdp1-/-;hTDP1 cells + 20 nM CPT, ATP luminescence, 48 h; Potency, µM (highest dose often 46.2 µM), without a hit: at the highest dose activity change, negative = growth inhibition, usual class: inhibitors; 420,000 tested, 12% active; AID 686979; further: potency means the concentration at half of the fitted maximal effect; on the % scale 0 is the no-effect control and ±100 the full control effect; nearly all actives have a fitted effect of over 55% in size
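Chicken DT40 Tdp1-/- cells stably complemented with human TDP1 were seeded at 400 cells/well in medium containing 20 nM camptothecin, exposed to pin-transferred compounds, and grown at 37 °C for at least 48 hr. Viability was read as ATP luminescence.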
HepG2 tox – HepG2 cytotoxicity, counter-screen for TGF-b inhibitors | Potency, µM (doses to about 46.1 µM), for inactives: at the highest dose activity change, negative = cytotoxicity, usual class: cytotoxic | 410,000 tested, 0.76% active | HepG2 CAGA-GFP viability, ATP luminescence, 18 h; further: potency means the concentration at half of the fitted maximal effect
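CellTiter-Glo luminescence gave cytotoxicity after 18 hours at 37 degrees C. The cells were HepG2 CAGA-GFP in 1% FBS DMEM, stimulated with 500 pg/mL TGF-beta after compound addition. %Activity was normalised to no-cell wells (complete cell-killing) and DMSO (no toxicity), and curves were fitted and classified.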
Active calls of the source: *; [ ] = another dose, or the depositor's remark. Unless noted, the call rests on the fitted dose curve; in most records, active means well fitted curve in the direction sought with a large enough effect; inconclusive means small, poorly fitted or top-dose-only effect, or another doubt; inactive means no such curve, though single readings can be large; an effect the other way counts as inactive or inconclusive.

CC(C)N(C)c1ncnc2c1ncn2[C@H]1CN(Cc2ccncc2)C[C@@H](CO)O1 was read as TGFb inhibitor -17%, IL1B secr inh 15, TDP1 cell noCPT 23µM*, DT40 TDP1 CPT 23µM* and HepG2 tox 3%.
Cc1cccc(C(=O)N2CCCC(Nc3ccc(F)c(F)c3)C2)n1 (centres undefined) was read as TDP1 block 5%, TGFb inhibitor -14%, IL1B secr inh -9, TDP1 cell noCPT -15%, DT40 TDP1 CPT -27% and HepG2 tox 7.1µM*.
`CCOc1ccc(Nc2cc(C)nc3nc(Cc4ccc(Cl)cc4)nn23)cc1` gave TDP1 block -12%, TGFb inhibitor inconclusive, TDP1 cell noCPT 0%, DT40 TDP1 CPT inconclusive and HepG2 tox -1%.
For O=C(Nc1cccc(S(=O)(=O)N2CCCCC2)c1)c1ccc2ccccc2n1 the results were TDP1 block -3%, TGFb inhibitor 3%, IL1B secr inh -14, TDP1 cell noCPT 21µM*, DT40 TDP1 CPT 29µM* and HepG2 tox 8%.
`CC(C)CN1CCC(Oc2cccc(C(=O)NCCc3ccccc3)c2)CC1` gave TDP1 block 2%, TGFb inhibitor 0%, IL1B secr inh -9, TDP1 cell noCPT -10%, DT40 TDP1 CPT -1% and HepG2 tox -12%.
Screening CCCn1ncc(CN2CCC(n3nccc3NC(=O)c3ccccc3Cl)CC2)c1C returned TDP1 block 1%, TGFb inhibitor -9%, IL1B secr inh -13, TDP1 cell noCPT 2%, DT40 TDP1 CPT 8% and HepG2 tox -12%.
`COc1ccc(N/C(=N/c2nc(C)cc(C)n2)NC(=O)Nc2ccc(Cl)c(Cl)c2)c(OC)c1` gave TDP1 block -2%, TGFb inhibitor 0%, IL1B secr inh 7, TDP1 cell noCPT -27%, DT40 TDP1 CPT -9% and HepG2 tox -16%.
Screening COCCSc1nc(N)c(NC(=O)c2ccco2)c(=O)[nH]1 returned TDP1 block 1%, TGFb inhibitor -7%, IL1B secr inh 12, TDP1 cell noCPT 12%, DT40 TDP1 CPT 11% and HepG2 tox -13%.
Screening O=P(O)(O)OC[C@H]1O[C@](O)(COP(=O)(O)O)[C@@H](O)[C@@H]1O returned TDP1 block 1%, TDP1 cell noCPT -4% and DT40 TDP1 CPT 7%.
Screening O=c1c2cc3c(cc2n(Cc2cccc(F)c2)c(=O)n1Cc1nc(-c2ccccc2)no1)OCO3 returned TDP1 block 3%, TGFb inhibitor 2%, TDP1 cell noCPT 2%, DT40 TDP1 CPT 18% and HepG2 tox 0%.
Nc1ncnc(N2CCc3ccccc32)c1[N+](=O)[O-] was read as TDP1 block 0%, TGFb inhibitor 0%, IL1B secr inh -1, TDP1 cell noCPT 7.3µM*, DT40 TDP1 CPT 5.8µM* and HepG2 tox 0%.
COc1ccc(Nc2cc(C)nc(-n3nc(C)cc3C)n2)cc1Cl was read as TDP1 block 14%, TGFb inhibitor inconclusive, TDP1 cell noCPT 0.15µM*, DT40 TDP1 CPT 0.37µM* and HepG2 tox -38%.
`CCCCNC(=O)C1(C)CCCCN1C(=O)c1cccs1` (centres undefined) gave TGFb inhibitor -4%, IL1B secr inh 13, TDP1 cell noCPT -17%, DT40 TDP1 CPT inconclusive and HepG2 tox -3%.
`CC1(C)Cc2c(c(N3CCOCC3)nc3sc4c(NCc5ccco5)nnnc4c23)CS1` gave TDP1 block 9%, TGFb inhibitor 0%, IL1B secr inh -60*, TDP1 cell noCPT 18µM*, DT40 TDP1 CPT 21µM* and HepG2 tox 14%.
`O=C(COC(=O)c1ccccc1C(=O)c1ccccc1)NCc1ccc(F)cc1` gave TDP1 block 1%, TGFb inhibitor 7%, IL1B secr inh -77*, TDP1 cell noCPT inconclusive, DT40 TDP1 CPT inconclusive and HepG2 tox 9%.
For COc1ccc(CN(C)S(=O)(=O)c2nnc(NC(=O)C(C)C)s2)cc1OC the results were TDP1 block 6%, TGFb inhibitor 0%, TDP1 cell noCPT 10µM*, DT40 TDP1 CPT 12µM* and HepG2 tox -3%.
Screening O=S(=O)(c1cccc(Cl)c1Cl)N1CCN(C(=S)NCCCN2CCOCC2)CC1 returned TDP1 block inconclusive, TGFb inhibitor -23%, IL1B secr inh -74*, TDP1 cell noCPT 21µM*, DT40 TDP1 CPT inconclusive and HepG2 tox -8%.
`Nc1nonc1-n1nnc(C(=O)N/N=C/c2ccccc2F)c1CN1CCc2ccccc21` gave TDP1 block 5%, TGFb inhibitor inconclusive, IL1B secr inh -10, TDP1 cell noCPT -26%, DT40 TDP1 CPT 1% and HepG2 tox -24%.
Screening Cc1nc(-c2ccc(Cl)cc2)sc1CCNC(=O)C(=O)Nc1ccc2c(c1)OCCO2 returned TDP1 block 3%, TGFb inhibitor 3%, TDP1 cell noCPT inconclusive, DT40 TDP1 CPT inconclusive and HepG2 tox 0%.
Screening O=C(Nc1cc(F)cc(F)c1)c1ccc(NCCCN2CCCCCC2)c([N+](=O)[O-])c1 returned TDP1 block 6%, TGFb inhibitor 20%, IL1B secr inh -76*, TDP1 cell noCPT inconclusive, DT40 TDP1 CPT inconclusive and HepG2 tox -24%.
Cc1ccc(Nc2c(O)nc[nH]c2=O)cc1 was read as TGFb inhibitor 3%, IL1B secr inh 14, TDP1 cell noCPT 3%, DT40 TDP1 CPT 3% and HepG2 tox 8%.
`CCOc1ccc(C(c2c(O)cc(C)n(CCOC)c2=O)N2CCC(C)CC2)cc1` (centres undefined) gave TDP1 block -5%, TGFb inhibitor 1%, TDP1 cell noCPT -2%, DT40 TDP1 CPT 5% and HepG2 tox -6%.
`COc1ccc2c(c1)O[C@@H](c1ccc3c(c1)OCO3)[C@H](O)C2=O` gave TDP1 block 5%.
`COc1cc(CNn2c(C)n[nH]c2=S)cc(Br)c1OCc1ccc(F)cc1` gave TDP1 block 9%, TGFb inhibitor -25%, IL1B secr inh 9, TDP1 cell noCPT -2%, DT40 TDP1 CPT 2% and HepG2 tox 2%.
`COc1ccc(CC(N)c2csc(NC(=O)c3cccc(OC(F)(F)F)c3)n2)cc1` (centres undefined) gave TGFb inhibitor inconclusive, IL1B secr inh -60*, TDP1 cell noCPT 12µM*, DT40 TDP1 CPT 15µM* and HepG2 tox -100%.
Screening CCOc1ccc(NC(=O)C2CCCN(c3nn4cc(-c5ccc(OC)cc5)nc4s3)C2)cc1 (centres undefined) returned TDP1 block 9%, TGFb inhibitor inconclusive, TDP1 cell noCPT 10µM*, DT40 TDP1 CPT inconclusive and HepG2 tox -9%.
CCCCc1nnc(NC(=O)CCS(=O)(=O)c2ccc(C)cc2)s1 was read as TDP1 block 0%, TGFb inhibitor -20%, IL1B secr inh 6, TDP1 cell noCPT inconclusive, DT40 TDP1 CPT 13µM* and HepG2 tox 2%.
